The results in this text go back to PubChem BioAssay.

Test [1] is described as follows: compounds binding Alexa647 anti-His antibody – biochemical, small-molecule microarray, 635 nm fluorescence, artefact control for SMM control protein annotation, primary screen (AID 1128).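 Also: score merges feature fluorescence with signal-to-noise for each printed compound spot.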 As to conditions: higher = more signal.
The subject of test [2] is Human papillomavirus type 1a E7 protein (residues 1-88). Put plainly: HPV1a E7 small-molecule binders, primary screen, biochemical, small-molecule microarray, residues 1-88, 635 nm (AID 1129). The note with it: small-molecule microarray binding, fluorescence 635 nm; higher = more signal.
In test [3] the target is Focal adhesion kinase 1 (Homo sapiens) (UniProt Q05397). Put plainly: PTK2 protein binding on printed compound slides – biochemical, small-molecule microarray, 635/667 nm fluorescence, BSA, DTT, primary screen (AID 1130).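 Also: composite of spot emission at 667 nm and signal to noise over triplicate slides.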 As to conditions: 635 nm fluorescence, higher = more signal.
Focal adhesion kinase 1 (Homo sapiens), sequence (Q05397 whole entry, looked up): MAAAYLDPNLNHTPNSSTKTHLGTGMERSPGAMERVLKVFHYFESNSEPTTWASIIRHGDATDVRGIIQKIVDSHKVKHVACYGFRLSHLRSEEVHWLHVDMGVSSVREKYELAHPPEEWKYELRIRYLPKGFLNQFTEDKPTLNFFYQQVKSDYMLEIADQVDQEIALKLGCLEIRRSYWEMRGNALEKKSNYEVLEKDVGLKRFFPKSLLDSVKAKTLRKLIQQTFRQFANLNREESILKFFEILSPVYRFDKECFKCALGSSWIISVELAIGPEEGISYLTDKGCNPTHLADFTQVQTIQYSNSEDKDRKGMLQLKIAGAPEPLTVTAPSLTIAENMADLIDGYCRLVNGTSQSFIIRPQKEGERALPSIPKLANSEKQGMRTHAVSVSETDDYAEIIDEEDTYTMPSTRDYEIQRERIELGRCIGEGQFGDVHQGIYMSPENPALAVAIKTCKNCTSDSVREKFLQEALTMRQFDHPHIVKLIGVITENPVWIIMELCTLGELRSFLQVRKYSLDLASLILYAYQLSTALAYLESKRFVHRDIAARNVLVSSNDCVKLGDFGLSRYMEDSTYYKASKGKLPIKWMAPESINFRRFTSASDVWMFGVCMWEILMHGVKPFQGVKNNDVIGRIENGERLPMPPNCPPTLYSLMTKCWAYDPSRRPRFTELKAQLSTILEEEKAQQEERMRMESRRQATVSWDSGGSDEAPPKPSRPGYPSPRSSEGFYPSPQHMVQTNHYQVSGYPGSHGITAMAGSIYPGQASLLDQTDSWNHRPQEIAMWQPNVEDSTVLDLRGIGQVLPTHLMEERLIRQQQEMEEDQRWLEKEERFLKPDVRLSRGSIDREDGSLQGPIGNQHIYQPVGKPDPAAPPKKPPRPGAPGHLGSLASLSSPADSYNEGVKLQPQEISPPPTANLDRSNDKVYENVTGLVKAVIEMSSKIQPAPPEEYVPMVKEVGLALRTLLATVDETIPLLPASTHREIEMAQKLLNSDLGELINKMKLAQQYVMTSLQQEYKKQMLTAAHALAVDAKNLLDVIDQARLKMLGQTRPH
Test [4] relates to Fibrinogen (Alexa647-labelled). Put plainly: Alexa647-fibrinogen binding to printed small molecules – biochemical, small-molecule microarray, 635/667 nm fluorescence, artefact control for SMM control-protein annotation, profiling panel (AID 1131).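 Also: z-score merges 667 nm fluorescence with per-spot signal-to-noise over triplicate slides.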 As to conditions: fibrinogen-A647 binding fluorescence, higher = more signal.
For test [5], the target named is Follistatin (Homo sapiens) (UniProt P19883). Put plainly: FST protein binding to printed compounds – biochemical, small-molecule microarray, 635/667 nm fluorescence, primary screen (AID 1132). As to conditions: 635 nm fluorescence, higher = more signal.
Follistatin (Homo sapiens), sequence (P19883 whole entry, looked up): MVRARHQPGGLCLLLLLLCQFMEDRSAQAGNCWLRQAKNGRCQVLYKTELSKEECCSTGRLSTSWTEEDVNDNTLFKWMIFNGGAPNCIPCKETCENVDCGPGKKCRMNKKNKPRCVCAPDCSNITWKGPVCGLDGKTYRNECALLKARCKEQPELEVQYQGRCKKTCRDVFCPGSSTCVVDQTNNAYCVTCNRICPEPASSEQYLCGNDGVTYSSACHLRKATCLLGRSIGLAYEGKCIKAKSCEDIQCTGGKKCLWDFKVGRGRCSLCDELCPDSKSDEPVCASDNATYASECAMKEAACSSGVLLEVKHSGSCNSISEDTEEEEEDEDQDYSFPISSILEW
For test [6], the target named is Fibroblast growth factor 2 (Homo sapiens) (UniProt P09038). Put plainly: basic fibroblast growth factor binding to printed compounds – biochemical, small-molecule microarray, 635/667 nm fluorescence, primary screen (AID 1133). As to conditions: FGF2, fluorescence 635/667, higher = more signal.
Fibroblast growth factor 2 (Homo sapiens), sequence (P09038 whole entry, looked up): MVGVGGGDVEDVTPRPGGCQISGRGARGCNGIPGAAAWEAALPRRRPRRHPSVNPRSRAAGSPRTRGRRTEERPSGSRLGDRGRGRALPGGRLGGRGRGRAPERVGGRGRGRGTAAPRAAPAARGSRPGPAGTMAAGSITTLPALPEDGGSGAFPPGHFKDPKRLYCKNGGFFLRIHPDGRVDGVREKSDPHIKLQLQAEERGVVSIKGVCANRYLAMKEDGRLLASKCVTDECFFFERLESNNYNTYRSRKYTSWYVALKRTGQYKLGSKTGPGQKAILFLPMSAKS
The nature of test [7]: JC-1 mitochondrial potential readout, lung cancer cells – cell-based, A549, JC-1 fluorescence, basal, 24 h, 100 nL, profiling panel (AID 1138).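 Also: A549 lung adenocarcinoma cells under basal conditions with no added stimulus; test concentration not given here.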 The note with it: higher = more signal.
In test [8] the test system is Lefty1. Put plainly: Lefty1 protein binding to printed compounds – biochemical, small-molecule microarray, 635/667 nm fluorescence, primary screen (AID 1139). As to conditions: fluorescence 635/667, higher = more signal.
Test [9] concerns wheat germ agglutinin (Triticum aestivum), Alexa647-labelled. Put plainly: Alexa647-WGA lectin binding to printed small molecules – biochemical, small-molecule microarray, 635/667 nm fluorescence, artefact control for SMM control-protein annotation, profiling panel (AID 1140).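 Also: score merges 667 nm feature emission with signal to noise over triplicate slides.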 The note with it: WGA-A647 binding, 635 nm fluorescence, higher = more signal.
For test [10], the target named is Luciferin 4-monooxygenase (Photinus pyralis) (UniProt P08659). Put plainly: inhibition of purified Photinus pyralis luciferase – biochemical, luminescence, purified enzyme, 2006 set, primary screen (AID 1141).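 Also: cell-free assay with purified firefly luciferase at 100 ng per well in PBS; test concentration not given here.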 The note with it: purified firefly luciferase, SteadyGlo luminescence, 30 min; higher = more signal, called active from +8 up or from −8 down.
Luciferin 4-monooxygenase (Photinus pyralis), sequence (P08659 whole entry, looked up): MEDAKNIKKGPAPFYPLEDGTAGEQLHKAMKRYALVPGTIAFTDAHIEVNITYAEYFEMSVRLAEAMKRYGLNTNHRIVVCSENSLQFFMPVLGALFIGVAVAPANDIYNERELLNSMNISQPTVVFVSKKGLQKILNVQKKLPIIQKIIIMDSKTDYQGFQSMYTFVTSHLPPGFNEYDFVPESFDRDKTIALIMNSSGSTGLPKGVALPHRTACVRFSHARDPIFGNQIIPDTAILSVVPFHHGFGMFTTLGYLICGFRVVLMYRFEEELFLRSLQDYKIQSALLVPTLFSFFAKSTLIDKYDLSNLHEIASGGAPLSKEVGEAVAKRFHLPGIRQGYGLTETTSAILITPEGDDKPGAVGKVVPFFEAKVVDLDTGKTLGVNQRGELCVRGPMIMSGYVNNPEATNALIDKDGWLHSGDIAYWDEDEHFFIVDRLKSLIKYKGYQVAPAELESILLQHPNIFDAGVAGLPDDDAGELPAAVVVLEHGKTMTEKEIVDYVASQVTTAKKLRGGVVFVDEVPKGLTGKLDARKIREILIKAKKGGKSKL
Test [11] deals with Wnt5a (protein binding on small-molecule microarray). Put plainly: small molecules binding Wnt5a protein – biophysical, small-molecule microarray, 635/667 nm fluorescence, primary screen (AID 1142).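 Also: fluorescence read at 667 nm with signal to noise per printed feature.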 As to conditions: 635 nm fluorescence, higher = more signal.
Test [12] is described as follows: ATP-based viability of Huh7 replicon cells – cell-based, CellTiter-Glo luminescence, basal, 48 h, cytotoxicity control for HCV replication inhibitor project, primary screen (AID 1143).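 Also: Huh7 hepatoma cells carrying a hepatitis C replication reporter with no stimulus; test concentration not given here.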 The note with it: higher = more signal, called active from +8 up or from −8 down.
A short description of test [13]: Pseudomonas biofilm growth suppression – PAO1 strain, BacTiter-Glo luminescence, LB-PBS, primary screen (AID 1144). As to conditions: P. aeruginosa PAO1 biofilm, 12 h, higher = more signal.
Test [14] in a line: basal CRE-LacZ reporter activity in PC12 – cell-based, unstimulated, primary screen (AID 1145). As to conditions: no forskolin, luminescence, 4.5 h, higher = more signal, called active from +8 up or from −8 down.
Test [15] can be described thus: forskolin-driven CRE-LacZ activity in PC12 – cell-based, CRE-LacZ reporter, forskolin-stimulated, primary screen (AID 1146).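 Also: PC12 cells with 6xCRE LacZ reporter stimulated by forskolin 10 µM; beta-galactosidase reporter signal reflecting CREB driven transcription.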 As to conditions: luminescence, 4.5 h, higher = more signal, called active from +8 up or from −8 down.
Test [16] concerns the target Streptavidin (Streptomyces avidinii) (UniProt P22629). Put plainly: compounds binding control protein streptavidin – biophysical, small-molecule microarray, 635/667 nm fluorescence, artefact control for SMM compound annotation, primary screen (AID 1147).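 Also: signal reflects streptavidin binding to arrayed compounds as a control protein.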 The note with it: higher = more signal.
Test [17] in a line: probe aInhba binding on compound microarray – biochemical, small-molecule microarray, 635/667 nm fluorescence, primary screen (AID 1148).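 Also: score merges 667nm spot fluorescence with signal-to-noise for antibody binding to printed compounds.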 As to conditions: higher = more signal.
The target in test [18] is Torsin-1A (Homo sapiens) (UniProt O14656). Put plainly: TOR1A wild-type binding on microarray – cell lysate, small-molecule microarray, lysate, 635/667 nm, primary screen (AID 1149). The note with it: COS7 hTOR1A-WT lysate, 635 nm fluorescence, higher = more signal.
Torsin-1A (Homo sapiens), sequence (O14656 whole entry, looked up): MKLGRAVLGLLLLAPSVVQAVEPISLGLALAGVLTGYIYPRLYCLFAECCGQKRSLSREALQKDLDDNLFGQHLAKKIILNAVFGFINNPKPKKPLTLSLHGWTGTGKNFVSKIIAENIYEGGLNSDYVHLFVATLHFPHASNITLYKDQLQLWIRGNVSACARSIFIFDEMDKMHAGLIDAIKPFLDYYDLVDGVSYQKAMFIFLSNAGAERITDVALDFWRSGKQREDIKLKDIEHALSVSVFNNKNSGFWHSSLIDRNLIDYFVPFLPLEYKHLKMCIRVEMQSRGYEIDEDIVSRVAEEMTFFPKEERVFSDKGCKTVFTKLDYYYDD
Test [19] has the same target. Put plainly: torsin A mutant lysate binding on microarrays – cell lysate, small-molecule microarray, COS7 lysate, 635/667 nm fluorescence, primary screen (AID 1150).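 Also: score pools 667 nm emission and signal to noise measuring lysate protein binding.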 The note with it: COS7 hTOR1A mutant lysate, 635 nm fluorescence, higher = more signal.
The test system of test [20] is Sonic hedgehog protein (Shh). Put plainly: Sonic hedgehog microarray binding compounds – biochemical, small-molecule microarray, 635/667 nm fluorescence, primary screen (AID 1151).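 Also: Shh protein binding to compounds spotted on small-molecule microarray slides; score combines spot fluorescence intensity with signal-to-noise across triplicate slides.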 As to conditions: 635 nm fluorescence, higher = more signal.

SMILES strings stand for the structures. Active and inactive are the calls of the source. Unless noted, no rule for the calls is given here.

Streptavidin (Streptomyces avidinii), sequence (P22629 whole entry, looked up): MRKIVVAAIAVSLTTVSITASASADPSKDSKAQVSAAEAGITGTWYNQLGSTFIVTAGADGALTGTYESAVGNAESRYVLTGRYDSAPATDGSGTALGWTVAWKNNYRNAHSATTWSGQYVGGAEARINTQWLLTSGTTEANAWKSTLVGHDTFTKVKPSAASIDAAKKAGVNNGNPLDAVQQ

For `C=CCOC(=O)[C@H]1[C@@H]2C(=O)O[C@@H](c3ccccc3)[C@@H](c3ccccc3)N2[C@@H](c2ccc(OCCOC(=O)[C@H]3C[C@H]4C(=O)N[C@@H](CCCC[N+](C)(C)C)C(=O)N4[C@H]3c3cccc(OCCO)c3)cc2)[C@]12C(=O)Nc1ccc(I)cc12`, the composite z-score in test [1] turned out to be 1.21; in [2], 0.915; in test [3], 0.293; in test [4], 0.82; in test [5] it was 1.34; in test [6], 1.7. Besides, the composite z-score is 0.761 in [8]; 0.19 in test [9]; 0.419 in test [11]; -0.0117 in test [16]; -0.13 in test [17]; 0.485 in test [18]. Further, the composite z-score in [19] was 0.29; in test [20] it was 1.03. For the same compound, the z-score in [7] was -1.45; in [10] it was -0.678 (inactive); in [12] it was -0.587 (inactive); in [13], -1.08 (inactive); in [14], 0.415 (inactive); in test [15], -0.0044 (inactive).
`Cc1ccc(C(C)CC(O)C2C=CC3C(=O)N(c4ccccc4)C(=O)C3N2Nc2ccc(C(C)C)cc2)o1` (stereo not given): the composite z-score in [1] was 0.953; in [2] it was 1.16; in test [3], 0.423; in test [4], 0.59; in test [5], 0.75; in test [6], -0.14. In addition, the composite z-score was -0.795 in test [8]; 1.15 in test [9]; 0.301 in test [11]; 1.33 in [16]; 0.343 in test [17]; 0.216 in test [18]. In addition, the composite z-score in test [19] was 0.715; in [20], 0.154. In addition, the z-score is -0.678 in test [7]; -0.528 (inactive) in [10]; 0.183 (inactive) in [12]; -0.203 (inactive) in test [13]; 0.246 (inactive) in test [14]; 0.0702 (inactive) in test [15].
In the case of `COC(=O)[C@@]1(Cc2ccc(F)cc2)[C@H]2c3cc(C(=O)N4CCCC4)n(CCc4c[nH]c5ccc(OC)cc45)c3C[C@H]2CN1C(=O)c1ccccc1`, the composite z-score in test [1] is 2.4; in test [2], 1.22; in test [3], 2.48; in [4], 0.845; in test [5] it was 0.685; in test [6] it was 0.6. For the same compound, the composite z-score in test [8] was 0.385; in test [9] it was 0.977; in test [11], 1.51; in test [16] it was 1.53; in [17], 1.62; in test [18], 0.844. Also, the composite z-score was 0.736 in test [19] and 0.0332 in test [20]. Moreover, the z-score in test [7] was -1.17; in [10], 1.64 (inactive); in test [12], -4.66 (inactive); in test [13], -0.23 (inactive); in test [14], 0.0041 (inactive); in [15], -0.556 (inactive).
As to `O=C1NCC(=O)N2[C@@H]1C[C@@H](C(=O)O)[C@H]2c1ccc(O)cc1`, the composite z-score turned out to be 3.15 in [1]; 1.19 in test [2]; 0.278 in test [3]; 0.8 in [4]; 1.38 in test [5]; 1.9 in test [6]. For the same compound, the composite z-score in [8] amounted to 1.56; in test [9], 0.255; in test [11] it was 0.27; in [16] it was 0.237; in test [17], 0.0104; in test [18], 1.13. For the same compound, the composite z-score in test [19] was determined as 2.29; in test [20], 2.01. The z-score in test [7] was 0.563; in [10] it was -0.504 (inactive); in test [12], -0.286 (inactive); in test [13], -0.611 (inactive); in test [14], 0.0084 (inactive); in test [15], 0.622 (inactive).
For the compound `O=C1c2ccccc2[C@@]2(Cc3ccccc3N(C3CC3)C2=O)[C@H](c2ccc(CO)cc2)N1C1CCCCC1`, the composite z-score in [1] is -1.14; in test [2], -0.729; in [3] it was -0.375; in test [4] it was -0.624; in test [5] it was -0.667; in test [6], -0.329. Further, the composite z-score was -0.825 in test [8]; 0.637 in test [9]; -0.157 in [11]; -0.885 in test [16]; -0.0791 in test [17]; -0.822 in [18]. In addition, the composite z-score is -0.928 in test [19] and -0.309 in test [20]. The z-score in test [7] was 0.306; in [10], 0.429 (inactive); in test [12], 0.0786 (inactive); in test [13], 0.122 (inactive); in [14], 0.145 (inactive); in test [15], 0.428 (inactive).
In the case of `COCCOC(=O)N1C(=O)[C@@]2(c3cc(C#CC4(O)CCCCCC4)ccc31)[C@H](c1ccccc1OCCO)N1[C@H](c3ccccc3)[C@H](c3ccccc3)OC(=O)[C@H]1[C@@H]2C(N)=O`, the composite z-score in test [1] was 1.47; in test [2], 1.18; in [3] it was 0.639; in test [4], 0.872; in [5] it was 1.41; in test [6] it was 1.51. Further, the composite z-score in test [8] is 1.56; in test [9], 1.02; in [11] it was 0.448; in test [16], 0.421; in [17], -0.0494; in test [18], 0.749. The values for the composite z-score in test [19] and in test [20] were 0.761 and 1.97, respectively. The z-score is -1.68 in [7]; -0.927 (inactive) in test [10]; -6.31 (inactive) in test [12]; 0.754 (inactive) in test [13]; 0.245 (inactive) in test [14]; 0.0169 (inactive) in test [15].
For `COC(=O)C1(Cc2ccccc2)C=C2C(=C(C(C)C)C(=O)C2C)CN1` (stereo not given), the composite z-score in test [1] is 3.27; in test [2], -0.11; in [3], 0.757; in test [4] it was -0.72; in test [5], -1.25; in [6], -1.07. In addition, the composite z-score is -1.36 in test [8]; 0.349 in test [9]; 0.131 in [11]; -0.333 in test [16]; 0.147 in test [17]; 0.334 in [18]. Moreover, the composite z-score is 0.707 in test [19] and -0.45 in test [20]. The z-score is -1.83 in test [7]; 1.27 (inactive) in test [10]; -0.576 (inactive) in test [12]; 0.429 (inactive) in test [13]; 0.59 (inactive) in test [14]; -0.173 (inactive) in test [15].
In the case of `C[C@]1(C(=O)NCCN2CCOCC2)c2ccccc2C(=O)N(Cc2ccc(OC(F)(F)F)cc2)[C@H]1c1ccc(CO)cc1`, the composite z-score in test [1] was 2.24; in [2], 0.634; in test [3], -0.108; in test [4], 0.915; in test [5], 0.536; in [6] it was -0.38. Moreover, the composite z-score was -0.355 in test [8]; 0.55 in test [9]; -0.333 in test [11]; -0.152 in test [16]; -0.101 in test [17]; 0.816 in test [18]. In addition, the results for the composite z-score in [19] and in test [20] were 0.853 and -0.704, respectively. In addition, the z-score in [7] is 1.68; in [10] it was -0.0852 (inactive); in [12] it was -0.653 (inactive); in [13], -0.67 (inactive); in test [14], -0.412 (inactive); in [15], -0.51 (inactive).
`CC(C)(C)N1CC=CC23O[C@@H]4C=CCOC(=O)[C@@H]4[C@H]2C(=O)N(CCCO)[C@@H]3C1=O` (stereo not given in full): the composite z-score in [1] is -1.08; in test [2], -1.21; in test [3], -0.595; in test [4], -1.79; in test [5], -1.79; in [6] it was -1.28. Besides, the composite z-score was -1.34 in test [8]; -1.13 in test [9]; -0.56 in test [11]; -1.48 in test [16]; -0.317 in test [17]; 0.213 in test [18]. The composite z-score in test [19] was -0.0267; in test [20], -0.471. Also, the z-score in [7] is -0.908; in [10] it was -0.11 (inactive); in test [12], -1.97 (inactive); in [13] it was 0.0204 (inactive); in test [14], 0.321 (inactive); in test [15], 0.0029 (inactive).
